Assay [1] in a line: qHTS assay for small molecule agonists of the p53 signaling pathway (AID 651631; calls by dose curve; also: nearly all actives have a fitted effect of over 15% in size; also: potency is read from the fitted curve at half-maximal effect). The method, boiled down:
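HCT-116 cells carrying a stable p53 response element–beta-lactamase reporter were plated, rested 5 h at 37 °C, then exposed to compound in DMSO for 16 h at 37 °C; reporter activity was read as FRET substrate fluorescence after 2 h at room temperature.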

The nature of assay [2]: qHTS assay for small molecules that induce genotoxicity in human embryonic kidney cells expressing luciferase-tagged ATAD5 (AID 651632). Also: nearly all actives have a fitted effect of over 15% in size. A digest of the protocol:
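Test compounds were delivered by pin tool onto HEK293T reporter cells (2,000/well) expressing ATAD5 fused to luciferase. After 16 hr at 37C, 5% CO2, Amplite was added for 30 min at room temperature and luminescence was measured.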
A general note: In qHTS, concentration-response curves come from the screen itself.

Assay [3] is described as follows: qHTS assay for small molecule agonists of the p53 signaling pathway - cell viability (AID 651633; calls by dose curve; also: nearly all actives have a fitted effect of over 30% in size; also: potency is read from the fitted curve at half-maximal effect; as to activity change, negative = cytotoxicity: series mostly up to about 83 µM). The method, boiled down: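 Viability counter-read: CellTiter-Glo luminescence (30 min, room temperature) in the same p53RE-bla plates. These plates had been exposed to compounds for 16 h at 37 C.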
Assay [4] is described as follows: qHTS assay for small molecules that induce genotoxicity in human embryonic kidney cells expressing luciferase-tagged ATAD5 - cell viability (AID 651634; calls by dose curve; also: nearly all actives have a fitted effect of over 25% in size; also: potency is read from the fitted curve at half-maximal effect). A digest of the protocol: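 Quantitative high-throughput format. HEK293T cells expressing ATAD5 fused to luciferase were plated at 2,000 cells/well and treated 15.5 hr with compound versus DMSO. Viability was determined by fluorescent live-cell protease substrate, 30 min at 37C.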

Assay [5] in a line: qHTS assay for small molecule disruptors of the mitochondrial membrane potential - cell viability (AID 720634; calls by dose curve; also: nearly all actives have a fitted effect of over 20% in size; also: potency is read from the fitted curve at half-maximal effect;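 as to activity change, negative = cytotoxicity: human HepG2 liver cancer cells; series mostly up to about 83 µM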). A digest of the protocol:
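Same-well counter-screen: following the MMP dye addition, CellTiter-Glo was added to 1 hr compound-treated HepG2 cells and luminescence read after 30 min at room temperature.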

Assay [6] can be described thus: qHTS assay to test for compound auto fluorescence at 590 nm (red) in HepG2 cells (AID 720674). Also: potency is read from the fitted curve at half-maximal effect. A digest of the protocol:
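1 hr compound incubation on HepG2 cells, 37 C, 5% CO2; plate read ex 540 nm / em 590 nm; intensities reported as Rose Bengal sodium equivalents.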

Assay [7] in a line: qHTS assay to test for compound auto fluorescence at 535 nm (green) in HepG2 cells (AID 720675).
The nature of assay [8]: qHTS assay to test for compound auto fluorescence at 460 nm (blue) in HEK293 cells (AID 720678). A digest of the protocol: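 Intrinsic compound fluorescence is recorded in live HEK293 cultures after overnight incubation at 37C, 5% CO2, using excitation 405 nm and emission 460 nm. Values are referenced to triamterene.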
Assay [9] is described as follows: qHTS assay to test for compound auto fluorescence at 590 nm (red) in HEK293 cells (AID 720679). Also: potency is read from the fitted curve at half-maximal effect. The method, boiled down:
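Red autofluorescence, HEK293 cells: 2,000 cells/well; attach 4-5 hr 37C; add 23 nL cpd or DMSO; incubate o/n 37C 5% CO2; read Ex540/Em590; Rose Bengal sodium reference.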

Assay [10] in a line: qHTS assay for small molecule disruptors of the mitochondrial membrane potential (AID 720635). Also: potency is read from the fitted curve at half-maximal effect. The method, boiled down:
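Mitochondrial membrane potential tracked with Mito-MPS dye, red aggregates (ex 540/em 590 nm) against green monomers (ex 490/em 535 nm). Compound treatment 1 hr at 37C, dye 30 min in HepG2.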

The structures appear in SMILES notation. Values without a mark were called inactive. Records with an inconclusive call do not appear. Calls of active or inactive are those of the source. Unless noted, calls follow the shape of the dose curve; as a rule, active = well fitted curve in the direction sought with a large enough effect in the repeat runs; inconclusive = weak or mixed curves; inactive = no such curve, though single readings can be large; an effect the other way counts as inactive or inconclusive.
% is scaled to controls: 0 for no effect and ±100 for the full control effect; tags tell the direction and shape of the fitted curve or compound fluorescence and quenching.

Consider `CCCCCCOC(=O)C(C)CC` (configuration not stated), for which the Potency entry in assay [1], in assay [2], in assay [3], in assay [4], in assay [5] and in assay [6] was “inactive” in each case. Besides, the Potency entry in [7], in assay [8] and in assay [9] was “inactive” in each case.
In the case of `CC(C)(C)CC(C)(C)c1ccc(Nc2ccc(C(C)(C)CC(C)(C)C)cc2)cc1`, the activation in assay [1] was -6.72% [at 8.3 µM]; in assay [2], 2.9% [at 8.08 µM]. The activity change, negative = cytotoxicity is -13.1% [at 8.08 µM] in [3] and 4.18% [at 8.08 µM] in assay [5]. Moreover, in assay [4], the activity, negative = cytotoxicity was 13.9% [at 8.08 µM]. For the same compound, the ratio activity, negative = MMP loss in [10] was 34.3% [at 8.08 µM]. In addition, the fluorescence, % of fluorescein control in assay [7] is 0.0549% [at 3.72 µM]. In addition, the fluorescence, % of triamterene in assay [8] is -0.186% [at 3.72 µM]. The fluorescence, % of fluorescent control in assay [9] was -0.94% [at 3.72 µM].
For the compound `CCN(CCN)c1cccc(C)c1`, the Potency entry in [1], in assay [2], in [3], in [4], in assay [5] and in assay [6] was “inactive” throughout. The Potency entry in assay [7], in assay [8] and in [9] was “inactive” throughout.
`C=CC(C)(CCC=C(C)C)OC=O` (configuration not stated): the Potency entry in [1], in assay [2], in assay [3], in [4], in assay [5] and in assay [6] was “inactive” each time. Also, the Potency entry in assay [7], in assay [8] and in assay [9] was “inactive” each time.
`CCCCC(CC)CN1CN(CC(CC)CCCC)CC(C)(N)C1` (configuration not stated): the Potency result in assay [1], in assay [2], in assay [3], in assay [4], in assay [5] and in assay [10] was “inactive” throughout. Moreover, in assay [7], the fluorescence, % of fluorescein control is 0.0031% [at 18.6 µM]. Besides, the fluorescence, % of triamterene in assay [8] was -0.206% [at 18.6 µM]. Moreover, the fluorescence, % of fluorescent control in assay [9] is -0.0426% [at 18.6 µM].
With `C=CCn1c(=O)n(CC=C)c(=O)n(CC=C)c1=O`, the Potency entry in assay [1], in assay [2], in assay [3], in assay [4], in assay [5] and in assay [6] was “inactive” in each case. For the same compound, the Potency result in [7], in [8] and in assay [9] was “inactive” in each case.
Consider `C[Si](Cl)(c1ccccc1)c1ccccc1`, for which the Potency entry in assay [1], in assay [2], in [3], in [4], in assay [5] and in [6] was “inactive” each time. The Potency entry in [7], in [8] and in assay [9] was “inactive” each time. In addition, the Potency in assay [10] was 26.6 µM (active).
For `CC(CCc1ccccc1)NCC(O)c1ccc(O)c(C(N)=O)c1` (configuration not stated), the Potency result in assay [1], in assay [2], in [3], in assay [4], in assay [5] and in assay [10] was “inactive” throughout. Further, the Potency result in [6], in assay [7], in assay [8] and in assay [9] was “inactive” throughout.
Turning to `CCOC(=O)Cn1cccc1-c1nc(-c2ccc(OC)cc2)c(-c2ccc(OC)cc2)s1`, in assay [1], the Potency is 29.8 µM (active). Besides, the Potency result in [2], in assay [3], in assay [4], in assay [5], in assay [10] and in assay [7] was “inactive” throughout. Further, the Potency entry in assay [8] and in [9] was “inactive” each time.
In the case of `CCN(CC)c1ccc2c(-c3ccc(S(=O)(=O)O)cc3S(=O)(=O)[O-])c3ccc(=[N+](CC)CC)cc-3oc2c1`, the Potency result in assay [1], in assay [2], in [7] and in assay [8] was “inactive” throughout. The Potency in assay [3] is 9.99 µM (active); in assay [4], 25.1 µM (active); in [5], 70.7 µM (active); in assay [6] it was 0.398 µM (active); in assay [9], 0.501 µM [fluorescent] (active).
Take `COC(=O)c1ccccc1C`: the Potency result in assay [1], in assay [2], in assay [3], in assay [4], in assay [5] and in assay [6] was “inactive” throughout. The Potency result in assay [7], in assay [8] and in assay [9] was “inactive” each time.
With `CCc1ccc(Br)cc1`, the Potency result in assay [1], in assay [2], in assay [3], in [4], in [5] and in assay [10] was “inactive” in each case. In addition, the Potency entry in assay [6], in [7], in [8] and in assay [9] was “inactive” throughout.
In the case of `CCC(=O)OC(=O)CC`, the Potency entry in assay [1], in assay [2], in assay [3], in assay [4], in [5] and in [6] was “inactive” in each case. Further, the Potency result in [7], in [8] and in [9] was “inactive” in each case.
On to `O=[N+]([O-])c1ccc(O)cc1C(F)(F)F`, for which the Potency in [1] is 27.3 µM (active); in assay [4] it was 27.3 µM (active); in [5], 5.45 µM (active); in assay [10] it was 3.44 µM (active). Besides, the Potency entry in assay [2], in [3], in [6], in assay [7], in assay [8] and in [9] was “inactive” in each case.
On to `O=C(O)c1cc(=O)c2ccccc2o1`, for which the Potency entry in [1], in assay [2], in assay [3], in [4], in assay [5] and in assay [10] was “inactive” each time. In addition, the Potency entry in assay [7], in assay [8] and in assay [9] was “inactive” in each case.
For `O=C(O)c1cccc(C(F)(F)F)c1`, the Potency entry in assay [1], in [2], in assay [3], in [4], in [5] and in assay [6] was “inactive” throughout. For the same compound, the Potency entry in [7], in assay [8] and in [9] was “inactive” each time.
For `COc1cc(C)ccc1O`, the Potency entry in assay [1], in [2], in assay [3], in assay [4], in assay [5] and in assay [10] was “inactive” throughout. Besides, the Potency entry in assay [6], in [7], in assay [8] and in assay [9] was “inactive” throughout.
In the case of `O=C(Oc1ccccc1)Oc1ccccc1`, the Potency result in [1], in [2], in [3], in assay [4], in assay [5] and in [10] was “inactive” each time. Also, the Potency result in assay [6], in assay [7], in [8] and in [9] was “inactive” each time.
In the case of `COc1cccc(OC)c1C(=O)O`, the Potency result in assay [1], in assay [2], in [3], in [4], in assay [5] and in [6] was “inactive” throughout. Also, the Potency result in [7], in assay [8] and in [9] was “inactive” throughout.
As for `O=c1[nH]c(=O)n([C@H]2C[C@H](O)[C@@H](CO)O2)cc1F`, the Potency in assay [1] was 0.944 µM (active); in assay [3], 0.211 µM (active). Besides, the Potency result in assay [2], in assay [4], in [5], in assay [10], in [6] and in assay [7] was “inactive” in each case. Besides, the Potency result in assay [8] and in [9] was “inactive” each time.
For the compound `CC(=O)c1ccc(C(C)=O)cc1`, the Potency entry in assay [1], in assay [2], in assay [3], in [4], in assay [5] and in assay [10] was “inactive” throughout. The Potency result in assay [6], in assay [7], in [8] and in [9] was “inactive” each time.
Turning to `O=C(O)[C@H](O)[C@@H](O)[C@H](O[C@@H]1O[C@H](CO)[C@H](O)[C@H](O)[C@H]1O)[C@H](O)CO`, the Potency result in assay [1], in assay [2], in assay [3], in [4], in assay [5] and in assay [10] was “inactive” each time. Besides, in assay [6], the fluorescence, relative to Rose Bengal is 0.507% [at 18.6 µM]. For the same compound, in [7], the fluorescence, % of fluorescein control was 0.0584% [at 18.6 µM]. Further, the fluorescence, % of triamterene in assay [8] was 0.228% [at 18.6 µM]. In addition, the fluorescence, % of fluorescent control in assay [9] is 0.434% [at 18.6 µM].

For the origin of these results see PubChem BioAssay (Tox21).
